Experimental data from PubChem BioAssay (NCI).
Compounds without any hit were thinned out: in the full panel of roughly 83,000, 20% have a hit.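 Values shown are percent growth following 48 h exposure of cells in 96-well plates to a single concentration of compound; below 10 was considered active.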 Active and inactive are the calls of the source.

Experiments:
Assay in all cases: NCI-60 one-dose screen, 48 h (100 = growth as untreated, 0 = no growth, -100 = all killed)
Conditions in all cases: 10 µM unless noted
NCI-H23 lung = tested on: NCI-H23 lung
NCI-H226 lung = tested on: NCI-H226 lung
NCI-H322M lung = tested on: NCI-H322M lung
HOP-62 NSCLC = tested on: HOP-62 NSCLC
NCI-H460 lung = tested on: NCI-H460 lung
HOP-92 NSCLC = tested on: HOP-92 NSCLC
NCI-H522 lung = tested on: NCI-H522 lung
A549/ATCC NSCLC = tested on: A549/ATCC NSCLC
786-0 renal = tested on: 786-0 renal
COLO 205 colon = tested on: COLO 205 colon
DU-145 prostate = tested on: DU-145 prostate
K-562 leukemia = tested on: K-562 leukemia
MALME-3M melanoma = tested on: MALME-3M melanoma
MDA-MB-231 breast = tested on: MDA-MB-231 breast
RXF 393 renal = tested on: RXF 393 renal
SF-268 CNS = tested on: SF-268 CNS
SF-295 CNS = tested on: SF-295 CNS
SF-539 CNS = tested on: SF-539 CNS
UACC-257 melanoma = tested on: UACC-257 melanoma
M14 melanoma = tested on: M14 melanoma

Measured: growth

COc1cccc(-c2cc(-c3ccc(Nc4nc(Nc5ccc(Cl)cc5)nc(Nc5ccc(Cl)cc5)n4)cc3)nc(N)c2C#N)c1
active: HOP-92 NSCLC -85.7% | COLO 205 colon -30.4% | MALME-3M melanoma -52.9% | MDA-MB-231 breast -14.1% | RXF 393 renal -48.7% | SF-539 CNS 6.72%
inactive: NCI-H23 lung 37.9% | NCI-H226 lung 10.5% | NCI-H322M lung 99.9% | HOP-62 NSCLC 95% | NCI-H460 lung 69% | NCI-H522 lung 87.4% | A549/ATCC NSCLC 43% | 786-0 renal 59.2% | DU-145 prostate 56.3% | K-562 leukemia 41.5% | SF-268 CNS 71% | SF-295 CNS 83.2% | UACC-257 melanoma 16.3% | M14 melanoma 15.6%

CCCC[N+]1(C)CCN=C1Cc1ccccc1 (stereo not given)
inactive: NCI-H23 lung 101% | NCI-H226 lung 97.6% | NCI-H322M lung 99.9% | HOP-62 NSCLC 105% | NCI-H460 lung 110% | HOP-92 NSCLC 90.9% | NCI-H522 lung 88.5% | A549/ATCC NSCLC 87.8% | 786-0 renal 101% | COLO 205 colon 111% | DU-145 prostate 106% | K-562 leukemia 84.6% | MALME-3M melanoma 98.2% | MDA-MB-231 breast 109% | RXF 393 renal 100% | SF-268 CNS 97.7% | SF-295 CNS 97.4% | SF-539 CNS 96.2% | UACC-257 melanoma 93.7% | M14 melanoma 106%

CN1CCN(Cc2ccc(NC(=O)c3cncc(C#Cc4c(N)ncc5c(F)cccc45)c3)cc2C(F)(F)F)CC1
inactive: NCI-H226 lung 14%
active: NCI-H23 lung -66.3% | NCI-H322M lung -23.7% | HOP-62 NSCLC -80.2% | NCI-H460 lung -48% | HOP-92 NSCLC -58.8% | NCI-H522 lung -76% | A549/ATCC NSCLC -90.6% | 786-0 renal -79% | COLO 205 colon -83.6% | DU-145 prostate -90.3% | K-562 leukemia -66.9% | MALME-3M melanoma -74.3% | MDA-MB-231 breast -89.6% | RXF 393 renal -91.5% | SF-268 CNS -63.6% | SF-295 CNS -70.6% | SF-539 CNS -95.4% | UACC-257 melanoma -73% | M14 melanoma -66%

COc1nc2ccccc2cc1/C=[N+](\[O-])c1ccccc1
inactive: NCI-H23 lung 75.4% | NCI-H226 lung 69.5% | NCI-H322M lung 86.5% | HOP-62 NSCLC 80.4% | NCI-H460 lung 99.6% | HOP-92 NSCLC 64.4% | NCI-H522 lung 82.7% | A549/ATCC NSCLC 94.8% | 786-0 renal 102% | COLO 205 colon 108% | DU-145 prostate 102% | K-562 leukemia 13.5% | MALME-3M melanoma 60.9% | MDA-MB-231 breast 57.5% | RXF 393 renal 85.5% | SF-268 CNS 65.5% | SF-295 CNS 93.5% | SF-539 CNS 34.2% | UACC-257 melanoma 93% | M14 melanoma 39.6%

CCN1C(=O)N(CC)C2C1NC(=S)N2/N=C/C=C/c1cccs1 (stereo not given)
inactive: NCI-H23 lung 42.6% | NCI-H226 lung 64.5% | NCI-H322M lung 50.9% | HOP-62 NSCLC 51.1% | HOP-92 NSCLC 88.8% | A549/ATCC NSCLC 24.9% | 786-0 renal 43.1% | COLO 205 colon 18.3% | DU-145 prostate 23% | K-562 leukemia 11.2% | MALME-3M melanoma 45.5% | MDA-MB-231 breast 26.6% | SF-268 CNS 66.2% | SF-295 CNS 16.2% | UACC-257 melanoma 63.1% | M14 melanoma 12.3%
active: NCI-H460 lung 7.03% | NCI-H522 lung -5.25% | RXF 393 renal -5.1% | SF-539 CNS -16%

CCN1CCN(c2nc(NNC(=O)c3ccc(OC)cc3)nc(N3CCN(C(c4ccccc4)c4ccccc4)CC3)n2)CC1
inactive: NCI-H23 lung 53.3% | NCI-H226 lung 71.9% | NCI-H322M lung 84.1% | HOP-62 NSCLC 83.6% | HOP-92 NSCLC 58.7% | NCI-H522 lung 85.3% | A549/ATCC NSCLC 64.4% | 786-0 renal 22.9% | DU-145 prostate 72.2% | K-562 leukemia 14% | MDA-MB-231 breast 82.9% | RXF 393 renal 55.7% | SF-268 CNS 81.8% | SF-295 CNS 71.3% | SF-539 CNS 73.2% | UACC-257 melanoma 10.3%
active: NCI-H460 lung -6.88% | COLO 205 colon -8.98% | MALME-3M melanoma -63.7% | M14 melanoma -40.5%

Cn1ccnc1C(=O)/C=C/c1ccc(C(=O)Nc2c(F)c(F)c(F)c(F)c2F)cc1
active: NCI-H23 lung -28.5% | NCI-H322M lung 6.92% | HOP-62 NSCLC 1.97% | NCI-H460 lung -41% | NCI-H522 lung 4.29% | A549/ATCC NSCLC 6.57% | 786-0 renal -34.6% | COLO 205 colon -24.2% | K-562 leukemia 1.03% | MDA-MB-231 breast 7.97% | RXF 393 renal -52% | SF-268 CNS 3.53% | SF-539 CNS -69.9%
inactive: NCI-H226 lung 13% | HOP-92 NSCLC 49.7% | DU-145 prostate 12.3% | MALME-3M melanoma 80.9% | SF-295 CNS 18.2% | UACC-257 melanoma 73.7% | M14 melanoma 19.2%

Oc1cccc2c1NCCC2
inactive: NCI-H23 lung 13.6% | NCI-H226 lung 32.8% | NCI-H322M lung 38.3% | HOP-62 NSCLC 25.1% | A549/ATCC NSCLC 12.9% | 786-0 renal 26.6% | COLO 205 colon 38.6% | DU-145 prostate 34.8% | K-562 leukemia 13.5% | RXF 393 renal 43.9% | SF-268 CNS 35.3% | SF-539 CNS 26.4% | UACC-257 melanoma 12.4% | M14 melanoma 31.4%
active: NCI-H460 lung 5.35% | HOP-92 NSCLC -16.6% | NCI-H522 lung -2.3% | MALME-3M melanoma -0.428% | MDA-MB-231 breast 6.35% | SF-295 CNS 0.338%
